Data on 25 molecules can be found in ChEMBL document CHEMBL4296182, “CO-ADD screening of NIH NCI Diversity Set V”.

For part of these data: Entries with a potency or affinity are not part of this list.

The test system of one assay is Staphylococcus aureus. Description: Antibacterial activity against Staphylococcus aureus MRSA ATCC 43300 (CO-ADD:GP_020); MIC in CAMBH media using NBS plates, by Resazurin F(560/590). In kind it is functional. As to conditions: Concentration 20 uM, ASSAY_TEST Inhibition of Bacterial Growth, detection method Resazurin, Fluorescence (ex560/em590), MEDIA CAMHB, plate type 384well, CORNING #3640, time 18 hr.

The next assay has as its system Acinetobacter baumannii. In words: Antibacterial activity against Acinetobacter baumannii ATCC 19606 (CO-ADD:GN_034); MIC in CAMBH media using NBS plates, by Resazurin F(560/590). In kind it is functional. The following applies: Concentration 20 uM, ASSAY_TEST Inhibition of Bacterial Growth, detection method Resazurin, Fluorescence (ex560/em590), MEDIA CAMHB, plate type 384well, CORNING #3640, time 18 hr.

For another assay, the system named is Escherichia coli. Description: Antibacterial activity against Escherichia coli ATCC 25922 (CO-ADD:GN_001); MIC in CAMBH media using NBS plates, by Resazurin F(560/590). As to conditions: Concentration 20 uM, ASSAY_TEST Inhibition of Bacterial Growth, detection method Resazurin, Fluorescence (ex560/em590), MEDIA CAMHB, plate type 384well, CORNING #3640, time 18 hr. In kind it is functional.

The subject of a further assay is Klebsiella pneumoniae. As to conditions: Concentration 20 uM; ASSAY_TEST Inhibition of Bacterial Growth; detection method Absorption (OD600); MEDIA CAMHB; plate type 384well; NBS; CORNING #3640; time 18 hr.
The subject of a further assay is Candida albicans. As to conditions: 20 µM.
For the next assay, the system named is Cryptococcus neoformans. The following applies: Concentration 20 uM; ASSAY_TEST Inhibition of Fungal Growth; detection method Resazurin; Absorption (OD600-OD570); plate type 384well; NBS; CORNING #3640.

For the molecule `CC1CN(CCN2CC(C)N(C=O)CC2C)C(C)CN1C=O` (stereo not given), the Inhibition in the assay with Staphylococcus aureus is -7.66%; in the assay on Acinetobacter baumannii, -6.52%; in the assay with Escherichia coli, -13.71%; with Klebsiella pneumoniae, 5.89%; in the assay with Candida albicans, 1.99%; with Cryptococcus neoformans it was 25.73%.
In the case of `Nc1o[nH]c(=O)c1C1CCCCC1`, the Inhibition in the assay with Staphylococcus aureus was 7.44%; in the assay with Acinetobacter baumannii, -3.3%; with Escherichia coli, 16.54%; in the assay with Klebsiella pneumoniae, 10.69%; in the assay on Candida albicans, 1.7%; in the assay with Cryptococcus neoformans it was -0.63%.
As to `Oc1ccccc1-c1nc2c3ccccc3c3ccccc3c2[nH]1`, the Inhibition was 17.7% in the assay on Staphylococcus aureus; 0.13% in the assay on Acinetobacter baumannii; 3.46% in the assay on Escherichia coli; 14.09% in the assay with Klebsiella pneumoniae; 6.21% in the assay on Candida albicans; -5.55% with Cryptococcus neoformans.
Turning to `COC(=O)c1cc2c(n1S(=O)(=O)c1ccc(C)cc1)C(=O)C(=O)c1[nH]cc(C(=O)OCc3ccccc3)c1-2`, the Inhibition in the assay with Staphylococcus aureus is 12.8%; in the assay with Acinetobacter baumannii, -9.93%; with Escherichia coli it was 4.92%; with Klebsiella pneumoniae, 10.02%; in the assay on Candida albicans it was -2.87%; in the assay with Cryptococcus neoformans it was -5.89%.
Take `O=C(O)c1cncc(Br)c1`: the Inhibition in the assay with Staphylococcus aureus was 13.85%; in the assay on Acinetobacter baumannii it was -13.95%; in the assay on Escherichia coli, 3.81%; with Klebsiella pneumoniae, 4.04%; with Candida albicans it was 6.23%; in the assay on Cryptococcus neoformans, -7.23%.
Take `Nc1ccc(N/C(S)=N/c2ccccc2)cc1`: the Inhibition is 15.05% in the assay on Staphylococcus aureus; 4.29% in the assay with Acinetobacter baumannii; 7.29% in the assay on Escherichia coli; 5.43% in the assay with Klebsiella pneumoniae; 1.8% in the assay on Candida albicans; -4.63% in the assay on Cryptococcus neoformans.
Regarding `Nc1nc2c[nH]c(N)nc-2n1`, the Inhibition with Staphylococcus aureus was -4.21%; in the assay with Acinetobacter baumannii, 2.13%; with Escherichia coli, 5.84%; with Klebsiella pneumoniae, 7.49%; in the assay on Candida albicans it was 3.2%; with Cryptococcus neoformans it was -2.1%.
In the case of `CN(C)c1ccc(/N=N\c2cccc3ccoc23)cc1`, the Inhibition in the assay on Staphylococcus aureus is -15.18%; in the assay with Acinetobacter baumannii it was -4.75%; in the assay with Escherichia coli it was -16.41%; with Klebsiella pneumoniae, -3.95%; in the assay on Candida albicans it was 3.86%; in the assay with Cryptococcus neoformans, -4.24%.
In the case of `CCC(CNc1cc(OC)cc2cccnc12)NC1CCCCC1` (stereo not given), the Inhibition is 4.02% in the assay on Staphylococcus aureus; 11.06% in the assay with Acinetobacter baumannii; 4.95% in the assay with Escherichia coli; 14.97% in the assay on Klebsiella pneumoniae; -0.36% in the assay with Candida albicans; -7.8% in the assay on Cryptococcus neoformans.
With `Cc1ccccc1N=C(S)Nc1ccccn1`, the Inhibition was -11.3% with Staphylococcus aureus; 17.16% in the assay on Acinetobacter baumannii; -8.87% in the assay with Escherichia coli; 16.17% in the assay on Klebsiella pneumoniae; 15.5% with Candida albicans; 4.14% in the assay on Cryptococcus neoformans.
Turning to `NS(=O)(=O)c1cc2c(cc1Cl)NC(CC1CCCC1)NS2(=O)=O` (stereo not given) [CYCLOPENTHIAZIDE], the Inhibition with Staphylococcus aureus is 1.39%; with Acinetobacter baumannii, 8.9%; with Escherichia coli, -12.38%; in the assay on Klebsiella pneumoniae, 7.07%; with Candida albicans it was 3.92%; with Cryptococcus neoformans, 5.84%.
Turning to `Cc1ccc(NC(=O)NNC(=O)CSC2CCc3ccccc32)c(C)c1` (stereo not given), the Inhibition is 19.06% in the assay on Staphylococcus aureus; 5.57% with Acinetobacter baumannii; 0.84% with Escherichia coli; 5.08% with Klebsiella pneumoniae; 2.67% in the assay with Candida albicans; -10.98% in the assay with Cryptococcus neoformans.
Regarding `CN(C)C(=S)/N=c1\ssc(=S)n1Cc1ccco1`, the Inhibition in the assay on Staphylococcus aureus turned out to be 13.2%; in the assay on Acinetobacter baumannii, 6.63%; with Escherichia coli, 0.6%; with Klebsiella pneumoniae it was 0.81%; with Candida albicans, 2.24%; in the assay on Cryptococcus neoformans, 5.1%.
For `O=C(O)c1cc2cc(OCc3ccccc3)ccc2[nH]1`, the Inhibition in the assay with Staphylococcus aureus is 6.76%; with Acinetobacter baumannii, 10.19%; in the assay with Escherichia coli, 8.06%; in the assay with Klebsiella pneumoniae, 12.38%; with Candida albicans, 9.61%; in the assay with Cryptococcus neoformans, -8.34%.
Regarding `Cc1c(Cc2ccccc2)[n+]([O-])c2ccccc2[n+]1[O-]`, the Inhibition in the assay with Staphylococcus aureus is 19.3%; in the assay on Acinetobacter baumannii, -9.71%; with Escherichia coli, 20.29%; in the assay with Klebsiella pneumoniae, -6.69%; in the assay with Candida albicans it was -1.35%; in the assay on Cryptococcus neoformans, -12.82%.
On to `O=C(/C=C\c1ccc(O)c(O)c1)OC1C(O)CC(OC(=O)/C=C/c2ccc(O)c(O)c2)(C(=O)O)CC1O` (stereo not given), for which the Inhibition in the assay on Staphylococcus aureus is 21.21%; with Acinetobacter baumannii it was -10.3%; in the assay on Escherichia coli it was 9.77%; in the assay on Klebsiella pneumoniae, 14%; in the assay with Candida albicans it was -2.85%; in the assay on Cryptococcus neoformans, -1.87%.
With `CCOP(=O)(OCC)/C(C#N)=C/c1c[nH]c2ccccc12`, the Inhibition in the assay on Staphylococcus aureus is 16.69%; with Acinetobacter baumannii, 9.53%; with Escherichia coli, -1.43%; in the assay on Klebsiella pneumoniae, 13.34%; in the assay with Candida albicans, -0.38%; with Cryptococcus neoformans, -5.67%.
For `O=S(=O)(O)c1ccc2c(c1)C(C(Cl)(Cl)Cl)OC(C(Cl)(Cl)Cl)O2` (stereo not given), the Inhibition in the assay with Staphylococcus aureus was 10.71%; in the assay on Acinetobacter baumannii, -8.34%; in the assay on Escherichia coli, 18.82%; in the assay with Klebsiella pneumoniae, 1.9%; in the assay with Candida albicans, -0.48%; in the assay with Cryptococcus neoformans, -7.32%.
On to `O=C(Nc1ccc(C(=O)O)c(O)c1)c1ccccc1` [BENZOYLPAS], for which the Inhibition in the assay with Staphylococcus aureus was -3.42%; in the assay on Acinetobacter baumannii it was -17.37%; in the assay with Escherichia coli, 4.17%; with Klebsiella pneumoniae, 3.36%; in the assay with Candida albicans, 6.26%; with Cryptococcus neoformans it was -5.98%.
For the molecule `O=C(Cn1ccc(=O)[nH]c1=O)Nc1nccs1`, the Inhibition was 4.05% with Staphylococcus aureus; -8.5% with Acinetobacter baumannii; 10.86% with Escherichia coli; 12.12% in the assay with Klebsiella pneumoniae; 0.84% with Candida albicans; -10.28% in the assay on Cryptococcus neoformans.
For `O=C(Nc1cccc([N+](=O)[O-])c1)c1cc2ccccc2cc1O`, the Inhibition is -1.88% in the assay with Staphylococcus aureus; -9.44% with Acinetobacter baumannii; 23.78% in the assay on Escherichia coli; 3.58% with Klebsiella pneumoniae; 12.7% in the assay on Candida albicans; -10.5% in the assay on Cryptococcus neoformans.
As for `COCCn1c2nc(=O)n(-c3ccccc3)c(=O)c-2nc2ccccc21`, the Inhibition was 12.62% in the assay on Staphylococcus aureus; -2.61% in the assay on Acinetobacter baumannii; 6.79% in the assay on Escherichia coli; 23.4% in the assay on Klebsiella pneumoniae; 1.39% in the assay with Candida albicans; 4.88% with Cryptococcus neoformans.
For the molecule `Cc1ccc(/C=C2\CCOC2=O)cc1`, the Inhibition in the assay on Staphylococcus aureus was 9.11%; in the assay with Acinetobacter baumannii it was -13.71%; in the assay with Escherichia coli it was 3.05%; with Klebsiella pneumoniae it was 29.06%; in the assay on Candida albicans, 11.6%; with Cryptococcus neoformans, 1.19%.
Consider `CCOc1ccc(NC(=S)NC(=O)c2ccco2)cc1`, for which the Inhibition in the assay with Staphylococcus aureus is 8.6%; in the assay on Acinetobacter baumannii it was 0.34%; in the assay with Escherichia coli, 3.81%; with Klebsiella pneumoniae, 5.03%; in the assay on Candida albicans it was 7.98%; in the assay on Cryptococcus neoformans it was -14.9%.
In the case of `O=C1CCC(c2ccccc2)(c2ccccc2)CC1`, the Inhibition is -6.5% with Staphylococcus aureus; -6.38% in the assay on Acinetobacter baumannii; 1.3% with Escherichia coli; -0.79% with Klebsiella pneumoniae; -1.35% in the assay on Candida albicans; -9.68% in the assay with Cryptococcus neoformans.
